# Some structures have more than one record in an assay (separate samples or runs), and their calls can disagree. Active and inactive are the calls of the source. The calls were made as follows: active = hit-call score of the fitted dose curve at least 0.9, where 1 is the maximum; inactive = score below 0.9.
# Assay: ATG_MRE_CIS: Attagene CIS-FACTORIAL HepG2 Assay for human Metal Responsive Element (MRE) (AID 2282954)
# Conditions: HepG2 MRE cis-reporter transcription, Attagene multiplex; actives raise or lower the signal
# Method: ATG_CIS is a cell-based, multiplexed-readout assay that uses HepG2, a human liver cell line, with measurements taken at 24 hours after chemical dosing in a 24-well plate.ATG_MRE_CIS is one of 52 assay component(s) measured or calculated from the ATG_CIS assay. It is designed to make measurements of mRNA induction, a form of inducible reporter, as detected with fluorescence intensity signals by Reverse transcription polymerase chain reaction (RT-PCR) and Capillary electrophoresis technology.Data from the assay component ATG_MRE_CIS was analyzed into 1 assay endpoint. This assay endpoint, ATG_MRE_CIS, was analyzed with bidirectional fitting relative to DMSO as the negative control and baseline of activity. Using a type of inducible reporter, measures of mRNA for gain or loss-of-signal activity can be used to understand the reporter gene at the transcription factor-level as they relate to the gene MTF1. Furthermore, this assay endpoint can be referred to as a primary readout, because this assay has produced multiple assay endpoints where this one serves a reporter gene function. To generalize the intended target to other relatable targets, this assay endpoint is annotated to the dna binding intended target family, where the subfamily is zinc finger.
# Human liver HepG2 cells are transiently transfected with multiple reporter transcription units (MRTUs) in 6-well plates using FuGene 6 reagent (Roche; 3 ml FuGene/1 mg DNA). The MRTU constructs are regulated by a cis-regulating element (promoter). […] A major difference between the CIS and TRANS system is that in CIS activities of endogenous TFs are measured, whereas the TRANS assay evaluates changes in activities of exogenous, chimeric NR-Gal4 proteins. […] At the end of 24 hour incubation, total RNA was isolated using TriZol reagent (Invitrogen). The isolated RNA is then reverse-transcribed using oligo(dT) primer and Mo-MLV reverse transcriptase (Invitrogen) with DNAse I (Ambion) treatment for 30 min. The one-tenth of the produced cDNA was amplified by PCR using Taq DNA polymerase (Invitrogen) and two reporter sequence-specific primers. The PCR products were fluorescently labeled by primer extension with 6-arboxyfluorescein (6-FAM) 5'-labeled reporter sequence-specific primer (2 min at 95 C, 20 s at 68 C and 10 min at 72 C) and these products were digested with 5U of HpaI (New England Biolabs) for 2h at 37 C. The fragments were purified using Qiaquick PCR columns (Qiagen), analyzed on an ABI 3130xL genetic analyzer (Applied Biosystems) with peak positions identified by using a set of X-rhodamine (ROX)-labeled MapMarker1000 molecular weight standards (BioVentures). The raw capillary electrophoresis data was processed using Attagraph software (Attagene).
Structure (SMILES),outcome,AC50
CCN(Cc1cccc(S(=O)(=O)O)c1)c1ccc(C(=C2C=CC(=[N+](CC)Cc3cccc(S(=O)(=O)O)c3)C=C2)c2ccc(O)cc2S(=O)(=O)[O-])cc1,inactive,–
FC(F)(F)C(F)(F)C(F)(F)C(F)(F)C(F)(F)C(F)(F)CC1CO1 (stereo not given),inactive,–
OCCCC(F)(F)C(F)(F)C(F)(F)C(F)(F)C(F)(F)C(F)(F)C(F)(F)F,inactive,50 µM (active)
C=C(C)C(=O)OCC(F)(F)C(F)(F)C(F)(F)C(F)(F)C(F)(F)C(F)(F)C(F)(F)F,inactive,–
NC(=O)C(F)(F)C(F)(F)C(F)(F)C(F)(F)F,inactive,–
Cc1cccc(N(C)C)c1,inactive,–
O=C(C=Cc1ccccc1)OCC=Cc1ccccc1,inactive,–
CCCCCC=O,inactive,–
FC(F)(F)C(F)(F)C(F)(F)CI,inactive,–
O=C(O)C=C(C(F)(F)F)C(F)(F)F,inactive,–
CC(C)(C)C(=O)CC(=O)C(F)(F)C(F)(F)C(F)(F)F,inactive,–
C(=C(c1ccccc1)c1ccccc1)c1ccccc1,inactive,–
C=CC(F)(F)C(F)(F)C(F)(F)C(F)(F)C(F)(F)C(F)(F)C(F)(F)C(F)(F)C=C,inactive,–
CC(C)c1ccccc1N,inactive,–
CC(C)(C)c1ccc(OC2CCCCC2O)cc1 (stereo not given),inactive,–
CCCCCCOC(=O)c1ccccc1O,inactive,–
O=P(O)(O)OCCC(F)(F)C(F)(F)C(F)(F)C(F)(F)C(F)(F)C(F)(F)F,inactive,–
CNC(=S)NC,inactive,–
CC(CCl)OP(=O)(OC(C)CCl)OC(C)CCl (stereo not given),inactive,–
CCCCOc1ccc(N)cc1,inactive,–

Structure (SMILES),outcome,AC50
FC(F)(F)C(F)(F)C(F)(F)C(F)(F)C(F)(F)C(F)(F)C(F)(F)I,inactive,–
CS(C)(=O)=O,inactive,–
Nc1ccc(S(=O)(=O)Nc2nccs2)cc1,inactive,–
Nc1cc(Cl)c(N)c(Cl)c1,inactive,–
O=S(=O)(OCCOC(F)(F)F)C(F)(F)F,inactive,–
Nc1ccc([N+](=O)[O-])cc1O,inactive,–
OCC(F)(F)C(F)(F)C(F)(F)F,inactive,–
Nc1ccc(Oc2cccc(Oc3ccc(N)cc3)c2)cc1,–,64.6 µM (active)
CO[Si](OC)(c1ccccc1)c1ccccc1,inactive,–
[Co],inactive,–
OCCCC(F)(F)C(F)(F)C(F)(F)F,inactive,–
C#C[C@]1(O)CC[C@H]2[C@@H]3CCc4cc(OC)ccc4[C@H]3CC[C@@]21C,–,7.54 µM (active)
CN(C)Cc1ccccc1O,inactive,–
CC(C)OC(=O)c1ccccc1C(=O)OC(C)C,inactive,–
Cc1ccc(S(=O)(=O)NCl)cc1,inactive,–
CCCCNc1ccccc1,inactive,–
O=C(O)C(F)(OC(F)(F)C(F)(OC(F)(F)C(F)(OC(F)(F)C(F)(F)C(F)(F)F)C(F)(F)F)C(F)(F)F)C(F)(F)F (stereo not given),inactive,–
COC(OC(C)=O)c1ccccc1 (stereo not given),inactive,–
CCN(CC)c1ccc2c(C)cc(=O)oc2c1,–,71.9 µM (active)
